The source of these data is PubChem BioAssay AID2284418 (EPA ToxCast).

The structures appear in SMILES notation. Records with an inconclusive call do not appear. Active and inactive are the calls of the source. Rule for the calls: active = hit-call score of the fitted dose curve at least 0.9, where 1 is the maximum; inconclusive = response in the unintended direction; inactive = score below 0.9.

The assay relates to SRY-box transcription factor 17 (SOX17) Protein Expression, Deisenroth Lab, SOX17 (gene 64321). The assay can be described thus: CCTE_Deisenroth_DEVTOX-GLR_Meso_SOX17: CCTE's DevTox GLR-Meso Assay Evaluation of SRY-box transcription factor 17 (SOX17) Protein Expression, Deisenroth Lab. How it is done:
CCTE_Deisenroth_DEVTOX-GLR_Meso assay is a cell-based, multiplex-readout assay that uses RUES2-GLR, a human pluripotent cell line, with measurements taken at 48 hours after chemical dosing in a 384-well microplateCCTE_Deisenroth_DEVTOX-GLR_Meso_SOX17 is 1 of 4 assay components calculated from the CCTE_Deisenroth_DEVTOX-GLR_Meso assay and it measures an the percentage of cells in an endoderm state. Using a type of inducible fluorescent protein reporter, gain-of-signal activity can be used to understand changes in gene expression with fluorescent microscopy. The percentage of SOX17+ cells are determined by calculating the number of SOX17+ cells divided by cell count. To generalize the intended target to other relatable targets, this assay component is annotated to the transcription factor intended target family, where the subfamily is SRY-related HMG-box.Data from the assay component CCTE_Deisenroth_DEVTOX-GLR_Meso_SOX17 was analyzed as 1 assay endpoint. The endpoint is the percent SOX17+ cell population minus the 0.2% DMSO control in the CCTE_Deisenroth_DEVTOX-GLR_Meso assay. This assay endpoint can be referred to as a secondary readout since this assay has produced multiple assay endpoints where this one serves as a measure of endoderm differentiation.
All assay protocols are aligned to the DevTox GLR-Endo assay workflow. Cells are seeded into 384-well microplates for 24 hours prior to initiating differentiation in defined media for a total duration of 48 hours. A total of two chemical exposures are administered in 24-hour intervals during the 48-hour differentiation period. At the assay termination point, cells are fixed and stained with a fluorescent dye demarcating the nucleus. High-content imaging is used to acquire brightfield and fluorescent channel images across 5 fields per well. Cell identification and mean biomarker fluorescence intensities are calculated with image analysis software to determine the total cell counts for viability assessment and the biomarker expression frequency for each lineage-dependent assay. A typical experimental design tests a 10-point concentration series (1 nM - 200 uM) for 28 compounds in single technical replicate. Assay plate controls include non-differentiated pluripotent cells (baseline control), lineage-specific differentiated cells (differentiation control), and DMSO solvent exposed differentiated cells (solvent control). Experiments typically comprise a minimum of four experimental replicates (n=4).
What is called AC50 is the concentration at which the activity in the assay is half-maximal. `CS(=O)(=O)OCCCCOS(C)(=O)=O`: the concentration at half-maximal activity (AC50) is 107 µM (active).

In the case of `Nc1nc2ncc(CNc3ccc(C(=O)N[C@@H](CCC(=O)O)C(=O)O)cc3)nc2c(=O)[nH]1`, the compound was called inactive. Take `CN(Cc1cnc2nc(N)nc(N)c2n1)c1ccc(C(=O)N[C@@H](CCC(=O)O)C(=O)O)cc1`: the concentration at half-maximal activity (AC50) was 0.0944 µM (active). The same measure, in the same setting: with `O=c1[nH]cc(F)c(=O)[nH]1` the figure was 22.6 µM (active); with `CC/C(=C(/CC)c1ccc(O)cc1)c1ccc(O)cc1`, 6.47 µM (active). `Nc1cccc2c1C(=O)N(C1CCC(=O)NC1=O)C2=O` (centres undefined): the call was inactive.

Turning to `O=C1NS(=O)(=O)c2ccccc21`, the result was inactive. `CC1=C(/C=C/C(C)=C/C=C/C(C)=C/C(=O)O)C(C)(C)CCC1`: the AC50 was 22 µM (active). With `CCN(CC)CCNC(=O)c1c(C)[nH]c(/C=C2\C(=O)Nc3ccc(F)cc32)c1C`, the AC50 is 0.8 µM (active). Take `O=C1NC(=O)C(c2ccccc2)(c2ccccc2)N1`: the half-maximal activity concentration (AC50) is 146 µM (active).

For `CCCC(CCC)C(=O)O`, the call was inactive.

In the case of `CC1=C(/C=C/C(C)=C/C=C/C(C)=C\C(=O)O)C(C)(C)CCC1`, the AC50 is 30.2 µM (active). On the same count and under the same terms, as for `CC(C)(c1ccc(O)cc1)c1ccc(O)cc1`, the figure is 142 µM (active). On to `O=C1CCC(N2C(=O)c3ccccc3C2=O)C(=O)N1` (centres undefined), for which the compound was classed as inactive.
